About 79,000 compounds went through this panel and 15% of them were active in at least one assay; those are over-represented in the sample as a whole. Unmarked numbers belong to inactive results. The source made the active and inactive calls. Rule as the data show it: active = growth inhibition above about 70%; inactive = the rest.
Test: NCI Yeast Anticancer Drug Screen. Data for the rad50EPP+ strain (AID 151);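 also: 0% = growth of vehicle-treated control cultures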
Conditions: S. cerevisiae rad50 mutant strain, at 11.0 µM, hits give high values
In short: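 rad50EPP+ yeast treated with test compounds. Readout: growth vs vehicle control.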

Structure (SMILES) | growth inhibition
CC(CN(C)C)C(=O)/C=C/c1ccc(Cl)c(Cl)c1 (configuration not stated) | 27%
C/C(=N/NC(=S)Nc1ccccc1C)c1ccccn1 | 13%
O=C1/C(=C/c2ccc(Cl)c(Cl)c2)CNC/C1=C\c1ccc(Cl)c(Cl)c1 | 19%
CC(C)OP(=O)(OC(C)C)C(=NCCO)NNc1ccc([N+](=O)[O-])cc1 | 69%
N#CCC(=O)N/N=C(\c1ccccc1)C(c1ccccc1)C1(O)C(=O)Nc2c(Cl)ccc(Cl)c21 (configuration not stated) | 15%
CC(C)(CN1CCCCC1)C(=O)CC(SCCS(=O)(=O)O)c1ccccc1 (configuration not stated) | -1%
COC1=CCC23C(=O)C=CC(=O)C2(C1)C(=O)c1ccccc1C3=O (configuration not stated) | 25%
CCCCN(CCCC)c1ccc(N=Nc2ccc(S(=O)(=O)O)cc2)cc1 | 48%
c1ccc2nc3c(nc2c1)sc1ccccc13 | 95% (active)
O=C1c2ccccc2-c2ccc(N=Cc3ccccc3)cc21 | 34%
CNC(=S)N/N=C(/C)CCC/C(C)=N/NC(=S)NC | 37%
Nc1ccc(/C=C/c2ccc3cccnc3c2)cc1 | 8%
CCOC(=O)Nc1ccc(C)c(NC(=O)OCC)c1 | 19%
CCN(CC)CCNc1ccc2nc(C)n3c4ccc(OC)cc4c(=O)c1c23 | 3%
O=C(c1cc(=O)c2ccc(O)cc2o1)c1ccc(Cl)cc1Cl | 52%
O=C(Cc1ccccc1)NN1C(=O)C(Cl)C1c1cc(Br)cc(Br)c1O (configuration not stated) | 29%
O=[N+]([O-])/C=C/c1cc2ccc3ccccc3c2[nH]1 | 94% (active)

Source: PubChem BioAssay (NCI)
